Source: PubChem (National Center for Advancing Translational Sciences (NCATS))
Only some compounds are listed: those with a hit (about 11% of all), similar ones and a draw of the others.
PLK1 PBD block: inhibitors of human PLK1 polo-box domain binding; P53350; Plk1 PBD binding of FITC phosphopeptide, fluorescence polarization; Potency, µM, hits mostly inhibitors; 2.8% of 360,000 active; AID 720504; note: series mostly up to about 57 µM; nearly all actives have a fitted effect of over 65% in size
JMJD2A Tudor inh: JMJD2A Tudor domain (human) inhibition | O75164 | AlphaScreen JMJD2A-Tudor / H3K4me3 peptide binding | Potency, µM (series often up to 114 µM), usual class: inhibitors | 4.4% of 390,000 active; note: nearly all actives have a fitted effect of over 50% in size
BAZ2B inh: BAZ2B (human) inhibition. AlphaScreen BAZ2B-H3K14Ac peptide displacement. Potency, µM (series often up to 114 µM), actives largely listed as inhibitors. 4.4% of 360,000 active. AID 504333; note: nearly all actives have a fitted effect of over 60% in size
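In this displacement format the biotinylated H3(5-23) peptide acetylated at Lys14 serves as ligand at 50 nM, with BAZ2B at 50 nM in PBS pH 7.4 containing 0.01% Tween-20. Donor and acceptor beads are 10 ug/mL final.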
VDR inh: blocks the human vitamin D receptor; VDR-SRC2-3 peptide fluorescence polarization, 2 h; AID 504847; Potency, µM, actives largely listed as inhibitors; 0.93% of 400,000 active; P11473
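FP read-out; VDR + SRC2-3 coactivator peptide; 23 nl compound by pintool; 2 h RT incubation; reagents held at 4 deg C, protected from light.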
G9a block: blocks human histone lysine methyltransferase G9a; 8.8% of 350,000 active; G9a H3K9 monomethylation, AlphaScreen, 2 h; AID 504332; Potency, µM (highest dose often 102 µM), usual class: inhibitors; Q96KQ7; note: nearly all actives have a fitted effect of over 75% in size
Target sequence (Q96KQ7 913-1193 limits assumed): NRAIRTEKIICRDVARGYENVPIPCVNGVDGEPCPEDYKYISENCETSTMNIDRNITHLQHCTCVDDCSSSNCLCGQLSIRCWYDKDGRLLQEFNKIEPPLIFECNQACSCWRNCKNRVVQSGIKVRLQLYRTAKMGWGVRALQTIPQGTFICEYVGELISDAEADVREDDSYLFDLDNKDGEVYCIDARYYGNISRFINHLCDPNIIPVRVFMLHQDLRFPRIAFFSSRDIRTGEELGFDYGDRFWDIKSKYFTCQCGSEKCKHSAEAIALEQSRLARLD
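Quantitative HTS format: methyltransferase activity on a biotin-tagged H3K9 peptide is measured by AlphaScreen, using a rabbit anti-monomethyl-H3K9 antibody with streptavidin donor and anti-IgG acceptor beads. Final levels are 20 nM enzyme, 500 nM peptide, 20 uM SAM; 2 h RT.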
HP1b binding inh: blocks HP1-beta chromodomain binding to methylated histone tails; 0.56% of 390,000 active; AlphaScreen HP1-beta / biotin-H3K9me3 peptide binding; AID 540317; Potency, µM (top dose mostly 114 µM), most hits filed as inhibitors; note: nearly all actives have a fitted effect of over 70% in size
Target sequence (P83916 whole entry, looked up): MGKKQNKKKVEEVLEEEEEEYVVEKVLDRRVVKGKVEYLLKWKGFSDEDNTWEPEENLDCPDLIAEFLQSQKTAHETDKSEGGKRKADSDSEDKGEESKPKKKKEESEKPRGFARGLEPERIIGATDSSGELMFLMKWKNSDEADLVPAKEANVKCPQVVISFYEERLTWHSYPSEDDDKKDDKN
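HP1-beta protein (50 nM final) preincubated 30 min at room temperature with biotinylated H3(1-18)K9me3 peptide (50 nM) in PBS pH 7.4, 0.01% Tween-20, then compound added for 30 min. AlphaScreen streptavidin donor/nickel chelate acceptor beads (10 ug/mL final), 30 min dark, luminescence read.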
Hits are given with their value; i = inactive; ? = inconclusive; nt = no result shown; [ ] = remark or other dose. Calls come from the whole dose curve; as a rule, active = well fitted curve in the direction sought with a large enough effect; inconclusive = small, poorly fitted or top-dose-only effect, or another doubt; inactive = no such curve, though single readings can be large; an effect the other way counts as inactive or inconclusive.

SMILES	PLK1 PBD block	JMJD2A Tudor inh	BAZ2B inh	VDR inh	G9a block	HP1b binding inh
COc1ccc(-c2csc(Nc3ccc(S(N)(=O)=O)cc3)n2)cc1	?	i	50.1µM	i	i[2.33 µM]	i
O=C(NCCCNC(=O)c1cncc(O)c1)c1cncc(O)c1	?	i[11.4 µM]	?	i	50µM	i
COc1cc(Cl)c(C)cc1NS(=O)(=O)c1c(C)nc2sccn2c1=O	nt	i	i	i	i	i
CC(C)(C)C(=O)[C@@H]1[C@@H]2C(=O)N(Cc3ccccc3)C(=O)[C@@H]2[C@H]2c3ccccc3C=CN12	nt	nt	i	nt	10µM	nt
O=C(Cn1cc2c(n1)CCCCC2)Nc1ccccc1Cl	i	i	i	i	i	i
Cn1cc(/C=C2\SC(=O)NC2=S)c2ccccc21	i	?	32µM	?	nt	?
COc1ccc(N2CCN(C(CNC(=O)OCc3ccccc3)c3ccco3)CC2)cc1 (stereo not given)	i	40µM	40µM	i	25µM	?
O=c1[nH]c(=S)c2[nH]c(=S)n(-c3ccccc3)c2[nH]1	?	20µM	nt	i	nt	?
CC(=O)c1ccc(OC(=O)CCc2nc3ccccc3s2)cc1	?	i	?	39.8µM	31.6µM	i
COc1ccc2[nH]c(C)c(CCNC(=S)Nc3ccccc3OC)c2c1	i	?	nt	i	56.2µM	i
CC1OC(Oc2c(-c3cc(O)c(O)c(O)c3)oc3cc(O)cc(O)c3c2=O)C(O)C(O)C1O (stereo not given)	?	?	i	i	39.8µM	i
O=C(O)CCN1C(=O)/C(=C/c2cn(-c3ccccc3)nc2-c2cccs2)SC1=S	30µM	22µM	i	?	i	?
CCC(C)c1ccc(S(=O)(=O)Nc2cccnc2)cc1 (stereo not given)	i	i	i	i	50µM	i
Cc1ccccc1-c1nccc(Nc2ccc(F)cc2)n1	nt	nt	nt	i	i[0.501 µM]	nt
Cc1ccc(C2NC(=O)Cc3ccccc32)cc1 (stereo not given)	i	i	i	i	i	i
O=C(NNC(=O)c1ccc(O)cc1O)c1ccc(-c2ccccc2)cc1	i	i	i	i	i	i
COc1ccc(/C=N/NC(=O)CC(=O)N/N=C/c2ccc(OC)cc2)cc1	i	i	i	i	i	i
OC(COC(c1ccc(Cl)cc1)c1ccc(Cl)cc1)CN1CCCC1 (stereo not given)	i	i	i	i	i	i
CC(C)(C)Sc1ccc2nc3c(n2c1)CCCC3	i	i	?	i	50µM	i
CCC(=O)N1CCCc2cc(S(=O)(=O)N3CCC(C(=O)Nc4ccc(F)c(F)c4)CC3)ccc21	nt	i	i	i	i	i
COc1ccc(-c2c(C)n([O-])c3c([n+]2=O)CCCCC3)cc1	i	i	i	i	i	i
CC1CCN(c2nc3ccc(C(=O)N4CCN(Cc5ccccc5)CC4)cc3s2)CC1	i	?	i	i	70.8µM	i
C=CCOc1ccccc1CN1CCC(Cc2ccccc2)CC1	i	3.2µM	?	i	nt	?
Cc1ccc(CC2C(=O)N(c3ccccc3)C(=O)C2C)cc1 (stereo not given)	i	i	i	i	i	i
O=C(CCCN1C(=O)/C(=C\c2cccs2)SC1=S)Nc1ccccc1O	i	nt	nt	nt	nt	nt
SMILES	PLK1 PBD block	JMJD2A Tudor inh	BAZ2B inh	VDR inh	G9a block	HP1b binding inh
O=C(NCc1ccc(Cl)cc1)c1cnc2sc(N3CCCC3)nn2c1=O	nt	79µM	i	i	i	i
N#Cc1ccc(C(=O)Nc2cccc(S(=O)(=O)NC3=NCCC3)c2)cc1	i	i	nt	i	nt	i
COc1ccc(CNc2ccccc2C(=O)NCc2ccccc2)cc1COc1ccc(NC(C)=O)cc1	nt	?	nt	i	nt	i
COc1ccc(-c2nc(NC3=NCCCCC3)sc2C)cc1	i	i	?	i	?	i
CCOC(=O)c1cc(S(=O)(=O)N2CCC(C)CC2)cn1C	i	i	i	i	nt	i
CC(=CC(=O)c1ccccc1)c1ccccc1	i	i	nt	i	nt	i
CC(=O)c1cccc(NS(=O)(=O)c2ccc(N/C=C\C(=O)c3ccc(F)cc3)cc2)c1	i	i	i	i	?	i
S=c1[nH]c2ccc(Cl)cc2s1	?	?	i	i	1.1µM	i
O=C(Nc1ccccc1)c1ccc(-c2ccccc2Cl)o1	i	i	i	i	50.1µM	i
CN(C)CCN(Cc1cc2cc3c(cc2[nH]c1=O)OCO3)C(=S)NCc1ccco1	i	i	i	i	nt	i
COc1cc(=O)[nH]c(SC(C)C(=O)Nc2cc(C)on2)n1 (stereo not given)	i	i	i	i	i	i
C[C@H](N)C(=O)N[C@@H](CO)C(=O)N[C@H](C(=O)N[C@H](C(=O)N[C@H](C(=O)N[C@@H](CC(N)=O)C(=O)N[C@@H](Cc1ccc(O)cc1)C(=O)N[C@H](C(=O)O)[C@@H](C)O)[C@@H](C)O)[C@@H](C)O)[C@@H](C)O	nt	nt	nt	i	nt	nt
C#CCOCCOCCOCCNc1nc(N2CCOCC2)nc(N2CCN(C(=O)[C@H](Cc3ccc(O)cc3)n3cc([C@@H](N)CC(C)C)nn3)CC2)n1	i	i	i	i	?	i
Cc1ccc(-n2c(SCc3ccccc3F)nc3[nH]ncc3c2=O)cc1Cl	nt	?	i	i	i	i
CCn1c(C)c2c([n+]1CC)CC(C)(C)CC2=O	i	32µM	i	i	16µM	i
CCN(CC)Cc1cc(NC2=NS(=O)(=O)c3ccccc32)ccc1OC(=O)c1ccccc1	i	i	i	i	79µM	i
C/C(=N/NS(=O)(=O)c1ccccc1)c1ccc(Cl)cc1	i	i	i	i	i	i
